± gives the standard deviation of the averaged measurements.
Tested on: SW480
Test: TCF/Wnt firefly luciferase reporter signal relative to plate median (fraction of plate median); higher = higher Wnt reporter signal
Conditions: 5 µM; treatment time 24 h; reporter: 7TFP
Method in brief: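 Each entry is a luminescence signal normalised to the plate median, averaged over independent replicates. The replicate count was two, and the cells were colorectal cancer lines with stable lentiviral TCF/Wnt firefly luciferase reporters exposed to library compounds at a final 5 µM for 24 h. Firefly luciferase and CellTiterGlo were measured on parallel plates.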

Row | SMILES | TCF/Wnt firefly luciferase reporter signal
1 | Cc1ccccc1N1C(=O)c2cc(S(N)(=O)=O)c(Cl)cc2NC1C (stereo not given) | 0.938 ± 0.19
2 | COc1ccc(-c2coc3cc(O)cc(O)c3c2=O)cc1 | 1.05 ± 0.064
3 | COc1ccc([C@H]2Oc3cc(OC)cc(OC)c3C[C@H]2O)cc1 | 1.03 ± 0.052
4 | Cc1onc(-c2ccccc2)c1-c1ccc(S(N)(=O)=O)cc1 | 0.956 ± 0.17
5 | Cc1nnc(NS(=O)(=O)c2ccc(N)cc2)s1 | 0.981 ± 0.056
6 | Nc1c2c(nc3ccccc13)CCCC2O (stereo not given) | 0.931 ± 0.03
7 | CN(C)CCCO[C@@H]1[C@H]2OC(C)(C)O[C@H]2O[C@@H]1[C@H](O)CO | 0.972 ± 0.029
8 | C=C1CC[C@H](O)C/C1=C/C=C1\CCC[C@]2(C)[C@@H]([C@H](C)/C=C/[C@H](C)C(C)C)CC[C@@H]12 | 1.09 ± 0.014
9 | CC(=O)O[C@H]1C[C@@H](OC(C)=O)C(C)(C)C2C[C@@H](O)[C@]3(C)C(CC[C@@]4(C)[C@H](c5ccoc5)OC(=O)[C@H]5O[C@]543)[C@]21C (stereo not given in full) | 1.02 ± 0.061
10 | COc1cc2cc3c4cc(OC)c(OC)cc4cc[n+]3c(C)c2cc1OC | 1.01 ± 0.097
11 | CC1=C(C/C=C(\C)CCC[C@H](C)CCC[C@H](C)CCCC(C)C)C(=O)c2ccccc2C1=O | 0.92 ± 0.064
12 | CC(C)Oc1ccc2c(=O)c(-c3ccccc3)coc2c1 | 0.949 ± 0.34
13 | O=C(Oc1cc(OC(=O)c2ccccc2)c2c(c1)O[C@H](c1ccc(OC(=O)c3ccccc3)c(OC(=O)c3ccccc3)c1)[C@@H](OC(=O)c1ccccc1)C2)c1ccccc1 | 0.972 ± 0.016
14 | COc1cccc(OC)c1C(=O)N[C@@H]1C(=O)N2[C@@H]1SC(C)(C)[C@@H]2C(=O)O | 1.06 ± 0.16
15 | CC(CN1c2ccccc2Sc2ccccc21)N(C)C (stereo not given) | 1.115 ± 0.0071
16 | OC[C@@H](O)[C@@H](O[C@@H]1O[C@H](CO)[C@@H](O)[C@H](O)[C@H]1O)[C@H](O)[C@@H](O)CO | 1.11 ± 0.014
17 | CC(C)=CCC/C(C)=C\CO | 0.964 ± 0.046
18 | c1ccc(-c2ccc(C(c3ccccc3)n3ccnc3)cc2)cc1 (stereo not given) | 0.923 ± 0.033
19 | O=C(O)c1c[nH]c2ccccc12 [Indole-3-carboxylic acid] | 0.968 ± 0.21
20 | C[C@H]1[C@H]2CC[C@H]3[C@@H]4CC=C5C[C@@H](N(C)C)CC[C@]5(C)[C@H]4CC[C@]23CN1C | 1.05

Row | SMILES | TCF/Wnt firefly luciferase reporter signal
21 | C=CC[S+]([O-])C[C@H](N)C(=O)O (stereo not given in full) | 1.05 ± 0.042
22 | C/C1=C2/[N-][C@H]([C@H](CC(N)=O)[C@@]2(C)CCC(=O)NC[C@@H](C)OP(=O)([O-])O[C@H]2[C@@H](O)[C@@H](n3cnc4cc(C)c(C)cc43)O[C@@H]2CO)[C@]2(C)N=C(/C(C)=C3N=C(/C=C4N=C1[C@@H](CCC(N)=O)C\4(C)C)[C@@H](CCC(N)=O)[C@]\3(C)CC(N)=O)[C@@H](CCC(N)=O)[C@]2(C)CC(N)=O.[CH2-][C@H]1O[C@H](n2cnc3c(N)ncnc32)[C@@H](O)[C@H]1O.[Co+3] | 0.971 ± 0.2
23 | C[C@@]12C[C@@]3(O)O[C@@H](O1)[C@]1(COC(=O)c4ccccc4)[C@H]3C[C@@]12O[C@@H]1O[C@H](CO)[C@@H](O)[C@H](O)[C@H]1O | 1.01 ± 0.21
24 | CCC(=O)C(CC)C(O)C(C)CC(C)C1OC(=O)CC2(O)CC=C(C)C(O2)/C(C)=C/CCCC(OC2CC(OC(N)=O)C(O)C(C)O2)/C=C\C(C)C(O)C1C (stereo not given) | 0.974 ± 0.025
25 | C[C@H]1C(=O)CC[C@@H]2[C@]1(C)CC[C@H]1[C@@]2(C)CC[C@@]2(C)[C@@H]3CC(C)(C)CC[C@]3(C)CC[C@]12C | 0.88 ± 0.09
26 | Nc1ccc(S(N)(=O)=O)cc1 | 1.02 ± 0.073
27 | COc1c2occc2c(OC)c2c(=O)cc(C)oc12 | 1.12 ± 0.042
28 | Cc1cc(=O)[nH]c(=S)[nH]1 | 0.9835 ± 0.0064
29 | COc1cc(O)cc(OC)c1OC | 0.978 ± 0.0028
30 | Oc1cc(O)c2c(c1)O[C@H](c1ccc(O)c(O)c1)[C@@H](O)C2 | 1.15 ± 0.035
31 | COc1ccc(CCC(=O)c2c(O)cc(O[C@@H]3O[C@H](CO)[C@@H](O)[C@H](O)[C@H]3O[C@@H]3O[C@@H](C)[C@H](O)[C@@H](O)[C@H]3O)cc2O)cc1O | 1.04 ± 0.028
32 | CCCCCC(=O)O[C@]1(C(C)=O)CC[C@H]2[C@@H]3CCC4=CC(=O)CC[C@]4(C)[C@H]3CC[C@@]21C | 1.04 ± 0.021
33 | CNS(=O)(=O)c1ccc(NC(=O)c2ccccc2C(=O)O)cc1 | 1.085 ± 0.0071
34 | C[C@H]1COC2=C1C(=O)C(=O)c1c2ccc2c1CCCC2(C)C | 0.906 ± 0.12
35 | Cc1ccc2c(Cl)cc(Cl)c(O)c2n1 | 1.04 ± 0.067
36 | O=C(O)CCCCCCCC(=O)O | 1.01 ± 0.084
37 | COc1ccc(C(C)=O)c(O)c1 | 1.03 ± 0.068
38 | CC(C)NCC(O)c1cc(O)cc(O)c1 (stereo not given) | 0.987 ± 0.018
39 | COc1ccc(-c2coc3cc(O)ccc3c2=O)c(OC)c1O | 0.975 ± 0.025
40 | CCCCCCCCCCC[C@@H](C[C@@H]1OC(=O)[C@H]1CCCCCC)OC(=O)[C@H](CC(C)C)NC=O | 0.933 ± 0.023

Source: the supplement of paper PMC6522484
